Results: PubChem BioAssay AID1159580 (chemical genetic matrix, 2015)
Values joined by “and” are separate entries in the source; they are usually repeats but may differ in a detail not shown here. Equal values may be shown once. Among all 5,500 compounds or so, about 2,000 (36%) were called active. Inconclusive results (about 18%) are left out. Cut-off read from the data, not from the text of the source: active = normalized growth mostly below about 0.91 (no sharp cut-off); inconclusive = no clear call, values can overlap the other calls; inactive = mostly above about 0.92. The list shows a part of the results.

Test: chemical genetic growth profiling, strain panel (AID 1159580);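 note: tested at 20 µM; growth read once vehicle control cultures reached saturation at 30 °C; 1 = growth at the plate median or of vehicle wells; lower values mean less growth of the strain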
Conditions: S. cerevisiae deletion strains, growth OD

Measured: normalized growth

CC(C)[C@@H]1CC[C@@H](C)CC1=O
inactive: locus YAL013W, strain DEP1, stronger effect = lower value 1.01 | locus YAL021C, strain ccr4, stronger effect = lower value 0.945 | locus YAL026C, strain drs2, stronger effect = lower value 1.01 | locus YAL030W, strain snc1, stronger effect = lower value 0.998 | locus YBL061C, strain skt5, stronger effect = lower value 0.993 | locus YBR009C, strain hhf1, stronger effect = lower value 0.981 | locus YBR021W, strain FUR4, stronger effect = lower value 0.98 | locus YBR023C, strain chs3, stronger effect = lower value 0.993 | locus YBR171W, strain sec66, stronger effect = lower value 0.986 | locus YBR229C, strain ROT2, stronger effect = lower value 1.01 | locus YBR231C, strain swc5, stronger effect = lower value 0.988 | locus YBR279W, strain paf1, stronger effect = lower value 0.994 | locus YCL011C, strain gbp2, stronger effect = lower value 0.967 | locus YCL016C, strain dcc1, stronger effect = lower value 0.978 | locus YCL029C, strain bik1, stronger effect = lower value 1.01 | locus YCL061C, strain MRC1, stronger effect = lower value 0.997 | locus YCL069W, strain vba3, stronger effect = lower value 0.99 | locus YCR088W, strain abp1, stronger effect = lower value 0.997 | locus YDL005C, strain med2, stronger effect = lower value 0.998 | locus YDL035C, strain GPR1, stronger effect = lower value 1.02 | locus YDL040C, strain nat1, stronger effect = lower value 1 | locus YDL074C, strain BRE1, stronger effect = lower value 1.02 | locus YDL101C, strain DUN1, stronger effect = lower value 1.02 | locus YDL134C, strain PPH21, stronger effect = lower value 1.02 | locus YDL185W, strain tfp1, stronger effect = lower value 1.01 | locus YDL192W, strain arf1, stronger effect = lower value 1.02 | locus YDR001C, strain nth1, stronger effect = lower value 1.01 | locus YDR069C, strain doa4, stronger effect = lower value 1.01 | locus YDR101C, strain arx1, stronger effect = lower value 1.01 | locus YDR137W, strain rgp1, stronger effect = lower value 1 | locus YDR150W, strain NUM1, stronger effect = lower value 1.02 | locus YDR159W, strain sac3, stronger effect = lower value 0.996 | locus YDR162C, strain NBP2, stronger effect = lower value 1.04 | locus YDR195W, strain ref2 0.976 | locus YDR297W, strain sur2, stronger effect = lower value 0.987 | locus YDR318W, strain mcm21, stronger effect = lower value 0.998 | locus YDR334W, strain swr1, stronger effect = lower value 0.993 | locus YDR335W, strain msn5, stronger effect = lower value 0.987 | locus YDR388W, stronger effect = lower value 1 | locus YDR392W, strain spt3, stronger effect = lower value 0.963 | locus YDR502C, strain sam2, stronger effect = lower value 1.01 | locus YEL003W, strain gim4, stronger effect = lower value 0.995 | locus YEL037C, strain rad23, stronger effect = lower value 0.982 | locus YEL061C, strain CIN8 (second series), stronger effect = lower value 0.989 | locus YEL061C, strain CIN8, stronger effect = lower value 1 | locus YER015W, strain faa2, stronger effect = lower value 0.984 | locus YER016W, strain bim1, stronger effect = lower value 0.991 | locus YER110C, stronger effect = lower value 1.01 | locus YER111C, strain swi4, stronger effect = lower value 1 | locus YER155C, strain BEM2 (second series), stronger effect = lower value 0.99 | locus YER155C, strain BEM2, stronger effect = lower value 0.998 | locus YER167W, strain BCK2, stronger effect = lower value 1.02 | locus YFR010W, strain ubp6, stronger effect = lower value 0.996 | locus YGL078C, strain dbp3, stronger effect = lower value 1 | locus YGL086W, strain mad1, stronger effect = lower value 1.01 | locus YGL167C, strain pmr1, stronger effect = lower value 0.992 | locus YGL173C, strain kem1, stronger effect = lower value 0.999 | locus YGL227W, strain vid30, stronger effect = lower value 1 | locus YGL240W, strain doc1, stronger effect = lower value 1 | locus YGL248W, strain PDE1, stronger effect = lower value 1.02 | locus YGL253W, strain hxk2, stronger effect = lower value 0.992 | locus YGR078C, strain PAC10, stronger effect = lower value 1.02 | locus YGR135W, strain pre9, stronger effect = lower value 1.01 | locus YGR229C, strain SMI1, stronger effect = lower value 1.05 | locus YGR252W, strain gcn5, stronger effect = lower value 1.03 | locus YHR013C, strain ard1, stronger effect = lower value 0.979 | locus YHR027C, strain rpn1, stronger effect = lower value 1 | locus YHR030C, strain SLT2, stronger effect = lower value 1.01 and 0.977 | locus YHR079C, strain IRE1 (second series), stronger effect = lower value 0.995 | locus YHR079C, strain IRE1, stronger effect = lower value 0.976 | locus YHR094C, strain hxt1, stronger effect = lower value 1.02 | locus YHR129C, strain ARP1, stronger effect = lower value 1.01 | locus YHR142W, strain chs7, stronger effect = lower value 0.968 | locus YHR200W, strain rpn10, stronger effect = lower value 1.01 | locus YIL066C, strain RNR3, stronger effect = lower value 1.04 | locus YIL073C, strain SPO22, stronger effect = lower value 1.06 | locus YIL125W, strain kgd1, stronger effect = lower value 1.02 | locus YIR030C, strain dcg1, stronger effect = lower value 1.01 | locus YJL092W, strain hpr5, stronger effect = lower value 0.989 | locus YJL095W, strain BCK1 (second series), stronger effect = lower value 0.978 | locus YJL095W, strain BCK1, stronger effect = lower value 1.06 and 0.982 | locus YJL115W, strain asf1, stronger effect = lower value 0.991 | locus YJL129C, strain trk1, stronger effect = lower value 1.01 | locus YJL134W, strain LCB3, stronger effect = lower value 1.01 | locus YJL154C, strain vps35, stronger effect = lower value 0.989 | locus YJL164C, strain tpk1, stronger effect = lower value 0.961 | locus YJL166W, strain qcr8, stronger effect = lower value 0.995 | locus YJL168C, strain set2, stronger effect = lower value 0.996 | locus YJL187C, strain SWE1 (second series), stronger effect = lower value 1.03 | locus YJL187C, strain SWE1, stronger effect = lower value 0.99 | locus YJR043C, strain POL32, stronger effect = lower value 1.02
